# Assay results published in PubChem BioAssay (Tox21).
# Calls of active or inactive are those of the source. Where a call stands in place of a potency, no number is given. Calls follow the shape of the full dose curve.
# Target: Gonadotropin-releasing hormone receptor (Homo sapiens) (UniProt P30968)
# Assay: Human gonadotropin-releasing hormone receptor (GnRHR) small molecule agonists, calcium flux assay in GnRHR-HEK293 cells (AID 1920063); also: nearly all actives have a fitted effect of over 35% in size
# Conditions: calcium flux fluorescence, agonist mode; series mostly up to 57.6 µM
# In short: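 Fluorescence kinetics (480 nm excitation, 540 nm emission; 3 min, 1 s steps) report calcium mobilisation in human GnRHR-HEK293 cells in agonist mode. Dye incubation: 1 h, 37 C.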
# Potency is read from the fitted curve at half-maximal effect.
# Sequence of Gonadotropin-releasing hormone receptor (Homo sapiens) (P30968 whole entry, looked up): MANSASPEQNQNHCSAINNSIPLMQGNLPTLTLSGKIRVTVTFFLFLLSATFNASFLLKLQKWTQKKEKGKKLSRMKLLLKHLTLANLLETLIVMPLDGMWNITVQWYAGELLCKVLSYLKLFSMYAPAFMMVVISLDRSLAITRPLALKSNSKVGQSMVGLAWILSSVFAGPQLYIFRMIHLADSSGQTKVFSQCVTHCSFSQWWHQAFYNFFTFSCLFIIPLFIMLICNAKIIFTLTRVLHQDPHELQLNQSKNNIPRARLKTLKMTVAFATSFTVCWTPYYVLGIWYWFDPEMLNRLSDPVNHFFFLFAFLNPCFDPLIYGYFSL
row,Structure (SMILES),Potency
1,O=C(O)[C@H](O)[C@@H](O)[C@H](O[C@@H]1O[C@H](CO)[C@H](O)[C@H](O)[C@H]1O)[C@H](O)CO,inactive
2,c1ccc2cc3c4ccccc4c4ccccc4c3cc2c1,inactive
3,CC(=O)/C=C/C1C(C)=CCCC1(C)C (stereo unspecified),inactive
4,C=CC(=O)OCC(CO)(COC(=O)C=C)COC(=O)C=C,inactive
5,NC(=O)NNc1ccccc1,inactive
6,CC(=O)C(C)O (stereo unspecified),inactive
7,Cc1c(I)c(=O)n(-c2ccccc2)n1C,inactive
8,C1=COCCC1,inactive
9,COc1ccc(NC(C)=O)cc1,inactive
10,CCC1COC(=O)O1 (stereo unspecified),inactive
11,COc1cccc2c1C(=O)c1c(O)c3c(c(O)c1C2=O)C[C@@](O)(C(C)=O)C[C@@H]3O[C@H]1C[C@H](N)[C@H](O)[C@H](C)O1,34.9 µM (active)
12,CC(C)C(=O)C(C)C,inactive
13,CCCCCCOC(=O)CC,inactive
14,Cc1cncc(C)c1,inactive
15,CC(C)OC(=O)CCCCC(=O)OC(C)C,inactive
16,NC1CCCCC1N (stereo unspecified),inactive
17,ClC/C=C\CCl,inactive
18,Oc1ccc(O)c2c(O)cccc12,inactive
19,CO[C@@]1(NC(=O)C(C(=O)O)c2ccc(O)cc2)C(=O)N2C(C(=O)O)=C(CSc3nnnn3C)CO[C@@H]21 (stereo partly specified),inactive
20,OC1OC[C@@H](O)[C@H](O)[C@H]1O (stereo partly specified),inactive
21,NC(=O)NNC(N)=O,inactive
22,O=C(O)c1ccccc1-n1cc(C(=O)O)c(=O)c2cc(Nc3c(F)cc(F)cc3Cl)c(Cl)cc21,inactive
23,CCc1occc(=O)c1O,inactive
24,NCCNCCNCCN,inactive
25,CCCCCCCOC(=O)c1ccccc1C(=O)OCCCCCCC,inactive
26,COc1ccc(C)cc1,inactive
